Among the data in PubChem BioAssay AID1203 (The Scripps Research Institute Molecular Screening Center, 2008) are activation values, retold here.

The campaign covered roughly 200,000 compounds. About 80 (0.04%) were called active.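 How the source made its calls: active means activation above the mean across all tested compounds plus 3 SD, cutoff set per campaign (cut at about 5.5% in these data); inactive means the rest.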 Shown is part of a subset that was picked to be rich in actives.

This assay can be described thus: Hsp70 promoter-driven reporter induction – cell-based, HeLa, Hsp70 promoter luciferase, luminescence, 10 µM, primary screen (AID 1203).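 Further: 100% = MG132 at 30 µM as the positive control and 0% = DMSO.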 Conditions: at 10 µM, hits give high values, scaled: vehicle 0, proteasome-inhibitor control 100%.
`COc1ccc(NC(=S)Nc2ccccc2Cl)cn1`: the activation was -0.12% (inactive).
As to `CCSC1=NCCN1S(=O)(=O)c1ccc(F)cc1`, the activation was -0.26% (inactive).
Regarding `O=S(=O)(c1ccc(F)cc1)n1ccc(-c2cnc(-c3ccccc3)s2)n1`, the activation is -0.1% (inactive).
Turning to `COc1ccc(/C=C/C(=O)Nc2ccc(C34CC5CC(CC(O)(C5)C3)C4)cc2)cc1OC`, the activation was 0.8% (inactive).
In the case of `CC(C)(C)c1ccc(NC(=O)COC(=O)CCc2nc3ccccc3c(=O)[nH]2)cc1`, the activation is -0.35% (inactive).
Regarding `CCN(CC)C(=O)C(=O)Nc1cccc(Br)c1`, the activation is -0.16% (inactive).
As to `CC(C)(C)NCCCOc1ccc(Cl)cc1C(C)(C)C`, the activation was -0.26% (inactive).
Consider `COc1ccc(NC(=O)/C(Cl)=C(/Cl)S(=O)Cc2ccc(C)cc2)cn1` (stereo unspecified), for which the activation was 24.9% (active).
The value for `Cc1cc(C)n(CC(=O)Nc2ccc([N+](=O)[O-])cc2)n1` was -0.28% (inactive); that for `COC(=O)C1=CN(Cc2ccc(OC)c(OC)c2)C=C(C(=O)OC)C1c1cccs1` was -0.18% (inactive); that for `C=CCn1cc(C(=O)NCc2ccc(Cl)cc2)c(=O)c2cc(S(=O)(=O)N(CC)CC)ccc21` was -0.11% (inactive).
In the case of `Cc1cccc(C)c1NC(=S)N(Cc1cccnc1)Cc1ccccc1Cl`, the activation is -0.11% (inactive).
For the compound `Cc1cccc(OCC(O)CN2CCN(CCN3C(=O)c4cccc5cccc(c45)C3=O)CC2)c1C` (stereo unspecified), the activation was -0.21% (inactive).
As to `O=[N+]([O-])c1cccc(C2=NCCS2)c1`, the activation is -0.29% (inactive).
Consider `NC(=O)c1ccc(NC(=O)COC(=O)c2c3c(nc4ccccc24)/C(=C\c2ccc4c(c2)OCO4)CCC3)cc1`, for which the activation was -0.43% (inactive).
Take `Cc1nc(S(=O)(=O)c2ccc(Br)cc2)nc2c1CCC2`: the activation was -0.24% (inactive).
In the case of `NS(=O)(=O)c1ccc(CCNC(=S)Nc2ccc(S(N)(=O)=O)cc2)cc1`, the activation was 0.04% (inactive).
`COCC(C)n1c(C)cc(C(=O)CSc2cc(C)c3ccccc3n2)c1C` (stereo unspecified): the activation was -0.27% (inactive).
In the case of `COc1ccc(CC(NC(C)=O)C(=O)NC2CCN(C(=O)c3ccc(OC)c(OC)c3)CC2)cc1OC` (stereo unspecified), the activation was -0.19% (inactive).
In the case of `C/C(CC(=O)Nc1cccc(F)c1)=N\NC(=O)C(=O)NC1CCCCC1`, the activation was -0.18% (inactive).
Regarding `Cc1cc(Cl)ccc1OCCCC(=O)NCc1ccncc1`, the activation was 0.28% (inactive).
For `CCCOC1CCCN(Cc2cn(C)nc2-c2ccccc2F)C1` (stereo unspecified), the activation is -0.04% (inactive).
The value for `O=C(CO/N=C/c1ccc(OC(F)F)cc1)NCc1ccc(F)cc1` was 0.12% (inactive); that for `O=C(Nc1ccccc1Cl)/C(Cl)=C(\Cl)S(=O)c1ccccc1` (stereo unspecified) was 26.1% (active).
Take `O=C(/C=C/Sc1ncn[nH]1)c1ccc(Cl)cc1`: the activation was 26.9% (active).
Regarding `COc1ccc(-c2nc(N)sc2C2(O)C(=O)Nc3c(Br)cc(F)cc32)cc1OC` (stereo unspecified), the activation was -0.09% (inactive).
Take `O=C(Cc1cc(=O)[nH][nH]1)N/N=C/c1ccccc1[N+](=O)[O-]`: the activation was -0.41% (inactive).
For `COc1ccc(C)cc1S(=O)(=O)N(CC(=O)Nc1cccc([N+](=O)[O-])c1)c1ccc(C)cc1`, the activation is -0.49% (inactive).
For `CCCC1NC(=S)NC(C)=C1C(C)=O` (stereo unspecified), the activation was -0.09% (inactive).
Turning to `O=C(CCCN1C(=O)/C(=C/c2ccccc2)SC1=S)Nc1ccc(O)cc1`, the activation is -0.12% (inactive).
In the case of `COc1ccc(CS(=O)/C(Cl)=C(/Cl)C(=O)Nc2ccc(OC)nc2)cc1` (stereo unspecified), the activation was 20% (active).
Turning to `O=Cc1cn(Cc2ccccc2)nc1-c1cccnc1`, the activation was -0.04% (inactive).
With `O=C(CCC(=O)c1cccs1)NC1CCCCCC1`, the activation is -0.2% (inactive).
With `Cc1cc(C)c(OCCN2CC(C)OC(C)C2)c(Br)c1` (stereo unspecified), the activation is -0.19% (inactive).
`CN(C)C(=O)N1CCNCC1`: the activation was -0.1% (inactive).
Regarding `O=C(NCc1ccccc1Cl)C1CCC(CNc2c(N3CCCCC3)c(=O)c2=O)CC1` (stereo unspecified), the activation is 0.08% (inactive).
As to `C/C(=N/OC(=O)c1c(-c2c(F)cccc2Cl)noc1C)c1cnccn1`, the activation was -0.36% (inactive).
On to `Cc1ccc(NC(=O)OCc2cncs2)cc1`, for which the activation is 0.06% (inactive).
On to `COc1cccc(CNC(=O)CCC2CCCN(C(=O)c3ccoc3C)C2)c1` (stereo unspecified), for which the activation is -0.21% (inactive).
`COc1ccc(NC(=O)COC(=O)c2ccc(NS(=O)(=O)/C=C/c3ccccc3)cc2)cc1`: the activation is -0.47% (inactive).
For the compound `CN1CCN(C(=O)CCc2nc(-c3ccc(Cl)cc3)no2)CC1`, the activation is -0.33% (inactive).
For `CCc1ccccc1NC(=O)CN(C)C(=O)COc1ccc(C)nc1[N+](=O)[O-]`, the activation was -0.28% (inactive).
As to `Cc1ccc(N(CC(=O)Nc2cc(C)cc(C)c2)S(=O)(=O)c2cccc3nonc23)cc1`, the activation was -0.31% (inactive).
The value for `CCC(=O)c1ccc(OCC(O)Cn2nc(C)c(C(C)=O)c2C)cc1` (stereo unspecified) was 0% (inactive); that for `O=C(O)c1n[nH]nc1-c1ccccc1` was -0.44% (inactive); that for `Cc1nnc(SCC(=O)NNC(=O)c2ccc(Cl)cc2)n1CC1CCCO1` (stereo unspecified) was -0.36% (inactive).
Consider `CCC(C)(C(=O)Nc1ccccc1C)N(C(=O)CNC(C)=O)c1ccc(C)cc1` (stereo unspecified), for which the activation is -0.25% (inactive).
On to `CC(=C/c1ccccc1)/C=N/NC(=O)c1cc(C)oc1C`, for which the activation is 0% (inactive).
`O=C1Oc2ccccc2C(=O)/C1=C/c1ccccc1O`: the activation is -0.37% (inactive).
As to `CC1CCN(C(=S)c2cccc([N+](=O)[O-])c2)CC1`, the activation was -0.04% (inactive).
On to `CC(C)C(=O)Nc1c(O)c2ccccc2[nH]c1=O`, for which the activation was -0.15% (inactive).
Turning to `Cc1ccc(C(=O)/C=C/c2c(C)nn(-c3ccccc3)c2Cl)cc1`, the activation was -0.32% (inactive).
Consider `OCCC1CN(Cc2ccc3nsnc3c2)CCN1C1CCCCC1` (stereo unspecified), for which the activation is -0.14% (inactive).
In the case of `Cc1cc(C)n2nc(SCC(=O)NC(=O)NCc3ccco3)nc2n1`, the activation is -0.06% (inactive).
The value for `Cc1cc(C)cc(NC(=O)c2cccc(NC(=O)C3C4CC5OC(=O)C3C5C4)c2)c1` (stereo unspecified) was 0.09% (inactive).
The value for `CC(Oc1ccccc1)C(=O)NN1Cc2ccccc2C1=N` (stereo unspecified) was -0.3% (inactive); that for `CC(=O)c1ccccc1NC(=O)CC1(CC(=O)O)CCCCC1` was -0.11% (inactive); that for `CCOC(=O)CSc1ccccn1` was 2.15% (inactive).
Consider `C=CCN(c1ccc(Cl)cc1)S(=O)(=O)c1cccc(C(=O)OCC(=O)N(C)C)c1`, for which the activation is -0.3% (inactive).
The value for `COc1ccc(C(CC(=O)c2ccccc2)S(=O)(=O)c2ccccc2)cc1` (stereo unspecified) was -0.26% (inactive); that for `Fc1ccccc1CNC(=S)Nc1ccc(Cl)cc1` was -0.2% (inactive).
As for `CCCC(C)C(=O)NCc1ccncc1` (stereo unspecified), the activation was 0.15% (inactive).
Regarding `Cc1ccc(C(=O)NCC(=O)O)s1`, the activation is 0.11% (inactive).
Take `COc1ccc2c(c1)CCC/C2=N\OC(=O)c1ccccc1F`: the activation is 0.09% (inactive).
For the compound `COc1ccc(NC(=O)/C(C#N)=C\c2cc(OC)c(OCc3ccc(C(=O)O)cc3)cc2Br)cc1`, the activation was -0.51% (inactive).
The value for `Cc1ccccc1NC(=O)Cn1c(=O)n(CC2CCCO2)c(=O)c2ccccc21` (stereo unspecified) was -0.17% (inactive); that for `CSc1ccc(/C=C/C(=O)NC23CC4CC(CC(C4)C2)C3)cc1` was -0.25% (inactive); that for `CCOC(=O)c1c(NC(=S)NC(=O)/C=C/c2cccs2)sc(C)c1C` was -0.28% (inactive).
On to `CN1CCN(c2nc(Nc3ccc(O)cc3)nc3ccccc23)CC1`, for which the activation is -0.02% (inactive).
As to `O=C(CC(=O)N/N=C\c1ccc(F)cc1)NCCc1ccccc1`, the activation was -0.23% (inactive).
In the case of `CCN(CC)S(=O)(=O)c1ccc(NC(=O)c2cccnc2Cl)c(NC(=O)c2cccnc2Cl)c1`, the activation is -0.26% (inactive).
The value for `COc1cccc(OCc2cc(/C=N/NC(=O)c3nc(Cl)c(Cl)c(N)c3Cl)ccc2OC)c1` was -0.07% (inactive); that for `O=C(Nc1cccc(Cl)c1)Nc1ccccc1NS(=O)(=O)c1cccs1` was -0.23% (inactive); that for `Cn1c(=O)cc(OCC(=O)N2CCN(c3ccccc3F)CC2)c2ccccc21` was 0.82% (inactive).
With `O=C(CN1CCCCC1)Nc1ccccc1Cl`, the activation is -0.18% (inactive).
On to `Cc1cc(C(=O)NNC(=O)c2cccc(S(=O)(=O)N3CCOCC3)c2)c2ccccc2n1`, for which the activation was -0.21% (inactive).
With `NS(=O)(=O)c1cccnc1Nc1cccc(Cl)c1`, the activation is 0.75% (inactive).
With `CC(=O)N1CCN(CC(=O)Nc2ccc(SC(F)F)cc2)CC1`, the activation is -0.16% (inactive).
For the compound `CCC(=O)OCc1c(C(F)(F)F)nn(C)c1Oc1cccc(C(F)(F)F)c1`, the activation was -0.27% (inactive).
For `C/C(=N\Nc1ncc(Cl)cc1Cl)c1cccs1`, the activation is -0.17% (inactive).
Regarding `N#C/C(=C/c1ccc(N2CCCCC2)o1)C(=O)NCCc1c[nH]c2ccccc12`, the activation was -0.42% (inactive).
The value for `CCOC(=O)NN1C(=O)c2ccccc2NC1c1ccccc1O` (stereo unspecified) was -0.07% (inactive).
For `O=C(Nc1ccccc1F)c1ccccc1-c1ccc(C(F)(F)F)cc1`, the activation is -0.36% (inactive).
The value for `Cc1ccc(C)c(-n2cc(CN3CCN(C(=O)c4ncn[nH]4)CC3)c(-c3ccccc3)n2)c1` was -0.1% (inactive).
For the compound `Cc1ccc(NC(=S)N(CCCN2CCCC2)Cc2cccn2Cc2ccc(Cl)cc2)cc1`, the activation is 0.2% (inactive).
The value for `CC(=O)c1ccc(NC(=S)N(Cc2ccccc2)C(C)C2CC2)cc1` (stereo unspecified) was -0.19% (inactive); that for `CC(C)(C)NC(=O)Cn1cnc2cc([N+](=O)[O-])ccc2c1=O` was 0.46% (inactive); that for `COc1ccc2c(CC(=O)OCC(=O)Nc3ccccc3[N+](=O)[O-])coc2c1` was -0.38% (inactive).
As for `CCN(CC)CCN(C(=O)c1cccc([N+](=O)[O-])c1)c1nc2ccc(OC)cc2s1`, the activation was -0.15% (inactive).
In the case of `CCC(=O)NC(Nc1cc(C)ccn1)(C(F)(F)F)C(F)(F)F`, the activation is -0.11% (inactive).
For `COc1ccc(NC(=S)NCCNC(C)=O)cc1`, the activation was 0.67% (inactive).
`NNC(=O)c1cnn(-c2ccccc2)c1C(F)(F)F`: the activation is 0.08% (inactive).
As to `CN1C(=O)/C(=C/c2ccc(C(=O)NC3CCCC3)cc2)Oc2ccccc21`, the activation is 0.12% (inactive).
The value for `CC1CN/C(=C\C(=O)c2ccc(Br)cc2)C(=O)N1` (stereo unspecified) was -0.31% (inactive).
The value for `COc1ccc(/C=N/N=C/c2c[nH]c(=O)c(C#N)c2Nc2ccccc2)cc1` was -0.38% (inactive); that for `Cc1ccccc1N1C(=O)C(Oc2ccc(Cl)cc2)C1CNCC1CCCO1` (stereo unspecified) was -0.08% (inactive).
